Laboratory results published in PubChem BioAssay (NCATS).
Inconclusive results are not listed. The source made the active and inactive calls. Calls come from the whole dose curve; as a rule, active = well fitted curve in the direction sought with a large enough effect; inconclusive = small, poorly fitted or top-dose-only effect, or another doubt; inactive = no such curve, though single readings can be large; an effect the other way counts as inactive or inconclusive.

Key:
[1] = test system: HEK293T; assay: qHTS assay to identify novel small-molecules to repurpose for Merkel cell carcinoma treatment (AID 1296009); conditions: MCC and control cell lines, CellTiter-Glo viability, 72 h; at 44.8 µM (top of the series) unless noted; note: nearly all actives have a fitted effect of over 60% in size
In short: (§1)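 Luminescence from CellTiter-Glo, read 10 min after addition at room temperature, reported viability following a 72 hr, 37 degree celsius treatment with NPC or MIPE compounds in titration; values normalized to plate controls.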

[2] = test system: MCC-13; assay: as above; conditions: MCC and control cell lines, CellTiter-Glo viability, 72 h; series mostly up to 46 µM
In short: as §1

[3] = test system: MCC-26; assay: as above; conditions: MCC and control cell lines, CellTiter-Glo viability, 72 h; series mostly up to 46 µM
In short: as §1

[4] = test system: MKL-1; assay: as above; conditions: MCC and control cell lines, CellTiter-Glo viability, 72 h; series mostly up to 46 µM
In short: as §1

[5] = test system: MKL-2; assay: as above; conditions: MCC and control cell lines, CellTiter-Glo viability, 72 h; series mostly up to 46 µM
In short: as §1

[6] = test system: NIH3T3; assay: as above; conditions: MCC and control cell lines, CellTiter-Glo viability, 72 h; at 44.8 µM (top of the series) unless noted
In short: as §1

[7] = test system: UISO; assay: as above; conditions: MCC and control cell lines, CellTiter-Glo viability, 72 h; series mostly up to 46 µM
In short: as §1

[8] = test system: WaGa; assay: as above; conditions: MCC and control cell lines, CellTiter-Glo viability, 72 h; series mostly up to 46 µM
In short: as §1

[9] = test system: C33A; assay: Primary qHTS to identify gynecologic anti-cancer compounds using libraries of approved drugs and bioactive compounds (AID 1345084); conditions: Gynecologic cancer cell panel viability, ATPlite luminescence, 48 h; series mostly up to 57.5 µM; note: nearly all actives have a fitted effect of over 55% in size
In short: (§2)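 Cell viability after 48 h drug treatment, ATPlite luminescence readout; five doses.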

[10] = test system: CAOV3; assay: as above; conditions: Gynecologic cancer cell panel viability, ATPlite luminescence, 48 h; series mostly up to 57.5 µM
In short: as §2

[11] = test system: CASKI; assay: as above; conditions: Gynecologic cancer cell panel viability, ATPlite luminescence, 48 h; series mostly up to 57.5 µM
In short: as §2

[12] = test system: Es-2; assay: as above; conditions: Gynecologic cancer cell panel viability, ATPlite luminescence, 48 h; series mostly up to 57.5 µM
In short: as §2

[13] = test system: HeLa; assay: as above; conditions: Gynecologic cancer cell panel viability, ATPlite luminescence, 48 h; series mostly up to 57.5 µM
In short: as §2

[14] = test system: Hek293T; assay: as above; conditions: Gynecologic cancer cell panel viability, ATPlite luminescence, 48 h, control line for the selectivity index; series mostly up to 57.5 µM
In short: as §2

[15] = test system: JEG-3; assay: as above; conditions: Gynecologic cancer cell panel viability, ATPlite luminescence, 48 h; series mostly up to 57.5 µM
In short: as §2

[16] = test system: OV90; assay: as above; conditions: Gynecologic cancer cell panel viability, ATPlite luminescence, 48 h; series mostly up to 57.5 µM
In short: as §2

[17] = test system: PA-1; assay: as above; conditions: Gynecologic cancer cell panel viability, ATPlite luminescence, 48 h; series mostly up to 57.5 µM
In short: as §2

[18] = test system: SKOV3; assay: as above; conditions: Gynecologic cancer cell panel viability, ATPlite luminescence, 48 h; series mostly up to 57.5 µM
In short: as §2

[19] = test system: Tov-21-G; assay: as above; conditions: Gynecologic cancer cell panel viability, ATPlite luminescence, 48 h; series mostly up to 57.5 µM
In short: as §2

[20] = test system: Tov112D; assay: as above; conditions: Gynecologic cancer cell panel viability, ATPlite luminescence, 48 h; series mostly up to 57.5 µM
In short: as §2

Measured: Potency

CCCCCC[C@@H](CCC)C(=O)O
inactive: [1] | [2] | [3] | [4] | [5] | [6] | [7] | [8] | [9] | [10] | [11] | [12] | [13] | [14] | [15] | [16] | [17] | [18] | [19] | [20]

COC(=O)c1cc(Cl)ccc1OC
inactive: [1] | [2] | [3] | [4] | [5] | [6] | [7] | [8] | [9] | [10] | [11] | [12] | [13] | [14] | [15] | [16] | [17] | [18] | [19] | [20]

CCOc1ccccc1OCC1CNCCO1 (stereo unspecified)
inactive: [1] | [2] | [3] | [4] | [5] | [6] | [7] | [8] | [9] | [10] | [11] | [12] | [13] | [14] | [15] | [16] | [17] | [18] | [19] | [20]

O=C1CC(c2ccc(Cl)cc2)CC(=O)N1
inactive: [1] | [2] | [3] | [4] | [5] | [7] | [8] | [9] | [10] | [11] | [12] | [13] | [14] | [15] | [16] | [17] | [18] | [19] | [20]

COc1cc2c(cc1OC)CN(C(=O)[C@H](C)N[C@@H](CCc1ccccc1)C(=O)O)[C@H](C(=O)O)C2
inactive: [1] | [2] | [3] | [4] | [5] | [7] | [8] | [9] | [10] | [11] | [12] | [13] | [14] | [15] | [16] | [17] | [18] | [19] | [20]

Oc1ccccc1-c1nnco1
inactive: [1] | [2] | [3] | [4] | [5] | [7] | [8] | [9] | [10] | [11] | [12] | [13] | [14] | [15] | [16] | [17] | [18] | [19] | [20]

CN1CCCN=C1/C=C/c1cccs1
inactive: [1] | [2] | [3] | [4] | [5] | [7] | [8] | [9] | [10] | [11] | [12] | [13] | [14] | [15] | [16] | [17] | [18] | [19] | [20]
